According to the supplement of paper PMC11732987, “Enantioselective OTUD7B fragment discovery through chemoproteomics screening and high-throughput optimisation” (Communications Chemistry, 2025):

Legend:
Assay in all cases: log2 ratio of Biotin-Ahx-Ub-VS probe labelling (fragment/DMSO); higher = less target engagement (more negative = stronger competition), active = hit call of the paper (q ≤ 0.05, log2 ratio ≤ -1)
Details in all cases: compound concentration: 200 uM; treatment time: 3 h
USP9X = USP9X (UniProt Q93008)
Sequence of USP9X (Q93008 whole entry, the tested form may be a part): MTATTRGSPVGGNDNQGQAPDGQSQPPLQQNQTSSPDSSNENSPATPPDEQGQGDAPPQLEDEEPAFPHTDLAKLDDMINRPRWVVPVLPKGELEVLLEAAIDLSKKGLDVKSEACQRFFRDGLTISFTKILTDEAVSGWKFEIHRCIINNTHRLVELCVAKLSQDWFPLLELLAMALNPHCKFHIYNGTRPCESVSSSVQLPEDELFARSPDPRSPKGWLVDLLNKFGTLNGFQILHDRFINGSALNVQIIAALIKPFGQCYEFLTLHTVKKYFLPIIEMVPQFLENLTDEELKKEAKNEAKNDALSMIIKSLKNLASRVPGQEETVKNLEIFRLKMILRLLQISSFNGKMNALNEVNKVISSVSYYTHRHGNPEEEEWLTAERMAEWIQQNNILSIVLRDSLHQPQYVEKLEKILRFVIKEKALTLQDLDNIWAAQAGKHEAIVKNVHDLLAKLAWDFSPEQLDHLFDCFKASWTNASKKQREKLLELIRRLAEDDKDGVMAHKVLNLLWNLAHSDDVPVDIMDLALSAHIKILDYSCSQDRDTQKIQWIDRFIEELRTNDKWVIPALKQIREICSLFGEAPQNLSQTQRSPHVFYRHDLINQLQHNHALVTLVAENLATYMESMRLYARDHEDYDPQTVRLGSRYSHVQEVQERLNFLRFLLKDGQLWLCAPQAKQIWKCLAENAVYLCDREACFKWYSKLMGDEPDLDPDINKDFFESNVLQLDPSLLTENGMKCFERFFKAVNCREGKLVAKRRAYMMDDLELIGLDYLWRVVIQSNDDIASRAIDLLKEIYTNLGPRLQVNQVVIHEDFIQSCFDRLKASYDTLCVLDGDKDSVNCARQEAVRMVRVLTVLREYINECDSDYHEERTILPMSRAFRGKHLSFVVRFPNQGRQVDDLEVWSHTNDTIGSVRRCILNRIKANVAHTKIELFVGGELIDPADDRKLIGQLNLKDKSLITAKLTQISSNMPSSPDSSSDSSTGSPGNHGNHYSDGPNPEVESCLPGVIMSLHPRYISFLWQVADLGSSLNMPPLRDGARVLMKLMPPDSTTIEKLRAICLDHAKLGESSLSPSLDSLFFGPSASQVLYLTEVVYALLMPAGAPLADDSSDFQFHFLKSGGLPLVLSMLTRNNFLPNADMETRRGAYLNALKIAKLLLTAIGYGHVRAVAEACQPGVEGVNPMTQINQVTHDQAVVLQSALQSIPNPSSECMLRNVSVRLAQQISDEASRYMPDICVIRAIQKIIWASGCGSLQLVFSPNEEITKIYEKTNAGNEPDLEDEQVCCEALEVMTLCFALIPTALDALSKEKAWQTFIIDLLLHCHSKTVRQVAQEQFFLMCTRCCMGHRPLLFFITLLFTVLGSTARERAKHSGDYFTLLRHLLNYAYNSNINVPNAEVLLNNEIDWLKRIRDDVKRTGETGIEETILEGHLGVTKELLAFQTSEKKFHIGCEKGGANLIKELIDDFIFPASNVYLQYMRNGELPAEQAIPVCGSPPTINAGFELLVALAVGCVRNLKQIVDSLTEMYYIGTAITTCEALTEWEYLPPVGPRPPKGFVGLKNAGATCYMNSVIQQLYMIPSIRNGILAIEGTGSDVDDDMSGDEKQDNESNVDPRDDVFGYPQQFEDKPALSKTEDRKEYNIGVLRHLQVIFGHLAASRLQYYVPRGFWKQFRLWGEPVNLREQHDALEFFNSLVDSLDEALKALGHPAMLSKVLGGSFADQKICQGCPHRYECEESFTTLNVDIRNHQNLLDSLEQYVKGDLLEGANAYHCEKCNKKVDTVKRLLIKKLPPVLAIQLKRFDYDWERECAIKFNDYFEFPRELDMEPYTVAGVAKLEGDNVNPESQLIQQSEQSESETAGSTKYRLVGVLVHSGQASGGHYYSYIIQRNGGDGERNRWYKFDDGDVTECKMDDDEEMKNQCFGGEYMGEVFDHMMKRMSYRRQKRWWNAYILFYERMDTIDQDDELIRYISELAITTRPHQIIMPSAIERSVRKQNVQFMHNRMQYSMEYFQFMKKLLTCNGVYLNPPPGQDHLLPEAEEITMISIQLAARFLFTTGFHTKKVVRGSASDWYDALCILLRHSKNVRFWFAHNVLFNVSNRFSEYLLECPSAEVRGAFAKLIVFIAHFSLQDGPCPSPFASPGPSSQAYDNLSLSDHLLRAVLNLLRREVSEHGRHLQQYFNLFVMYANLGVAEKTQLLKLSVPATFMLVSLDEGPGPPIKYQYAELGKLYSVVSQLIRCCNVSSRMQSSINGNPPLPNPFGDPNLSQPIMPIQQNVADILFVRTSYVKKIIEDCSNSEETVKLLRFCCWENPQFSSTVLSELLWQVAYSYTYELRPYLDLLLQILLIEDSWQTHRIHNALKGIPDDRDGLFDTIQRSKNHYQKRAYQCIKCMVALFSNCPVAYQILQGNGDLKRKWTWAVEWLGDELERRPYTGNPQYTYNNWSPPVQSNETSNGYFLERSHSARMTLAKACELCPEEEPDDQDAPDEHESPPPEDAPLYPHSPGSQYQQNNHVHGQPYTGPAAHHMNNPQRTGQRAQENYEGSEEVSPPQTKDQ
In short: (§1)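 HEK293T lysate (495 µg per sample, in Tris/CHAPS/IGEPAL buffer with protease inhibitors) was treated in triplicate with fragment at 200 µM or with DMSO for 3 h. It was then treated with Biotin-Ahx-Ub-VS (0.5 µM final) for 1 h. Labelled DUBs were NeutrAvidin-enriched, digested with LysC and trypsin, and run by diaPASEF LC-MS/MS. Spectronaut label-free quantities were global-median-normalised. Values are average log2 ratios fragment/DMSO by unpaired t-test, using proteins with ≥2 unique peptides.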

UniProt O00487 = biological target: UniProt O00487
In short: as §1

UniProt O00507 = biological target: UniProt O00507
Sequence of UniProt O00507 (O00507 whole entry): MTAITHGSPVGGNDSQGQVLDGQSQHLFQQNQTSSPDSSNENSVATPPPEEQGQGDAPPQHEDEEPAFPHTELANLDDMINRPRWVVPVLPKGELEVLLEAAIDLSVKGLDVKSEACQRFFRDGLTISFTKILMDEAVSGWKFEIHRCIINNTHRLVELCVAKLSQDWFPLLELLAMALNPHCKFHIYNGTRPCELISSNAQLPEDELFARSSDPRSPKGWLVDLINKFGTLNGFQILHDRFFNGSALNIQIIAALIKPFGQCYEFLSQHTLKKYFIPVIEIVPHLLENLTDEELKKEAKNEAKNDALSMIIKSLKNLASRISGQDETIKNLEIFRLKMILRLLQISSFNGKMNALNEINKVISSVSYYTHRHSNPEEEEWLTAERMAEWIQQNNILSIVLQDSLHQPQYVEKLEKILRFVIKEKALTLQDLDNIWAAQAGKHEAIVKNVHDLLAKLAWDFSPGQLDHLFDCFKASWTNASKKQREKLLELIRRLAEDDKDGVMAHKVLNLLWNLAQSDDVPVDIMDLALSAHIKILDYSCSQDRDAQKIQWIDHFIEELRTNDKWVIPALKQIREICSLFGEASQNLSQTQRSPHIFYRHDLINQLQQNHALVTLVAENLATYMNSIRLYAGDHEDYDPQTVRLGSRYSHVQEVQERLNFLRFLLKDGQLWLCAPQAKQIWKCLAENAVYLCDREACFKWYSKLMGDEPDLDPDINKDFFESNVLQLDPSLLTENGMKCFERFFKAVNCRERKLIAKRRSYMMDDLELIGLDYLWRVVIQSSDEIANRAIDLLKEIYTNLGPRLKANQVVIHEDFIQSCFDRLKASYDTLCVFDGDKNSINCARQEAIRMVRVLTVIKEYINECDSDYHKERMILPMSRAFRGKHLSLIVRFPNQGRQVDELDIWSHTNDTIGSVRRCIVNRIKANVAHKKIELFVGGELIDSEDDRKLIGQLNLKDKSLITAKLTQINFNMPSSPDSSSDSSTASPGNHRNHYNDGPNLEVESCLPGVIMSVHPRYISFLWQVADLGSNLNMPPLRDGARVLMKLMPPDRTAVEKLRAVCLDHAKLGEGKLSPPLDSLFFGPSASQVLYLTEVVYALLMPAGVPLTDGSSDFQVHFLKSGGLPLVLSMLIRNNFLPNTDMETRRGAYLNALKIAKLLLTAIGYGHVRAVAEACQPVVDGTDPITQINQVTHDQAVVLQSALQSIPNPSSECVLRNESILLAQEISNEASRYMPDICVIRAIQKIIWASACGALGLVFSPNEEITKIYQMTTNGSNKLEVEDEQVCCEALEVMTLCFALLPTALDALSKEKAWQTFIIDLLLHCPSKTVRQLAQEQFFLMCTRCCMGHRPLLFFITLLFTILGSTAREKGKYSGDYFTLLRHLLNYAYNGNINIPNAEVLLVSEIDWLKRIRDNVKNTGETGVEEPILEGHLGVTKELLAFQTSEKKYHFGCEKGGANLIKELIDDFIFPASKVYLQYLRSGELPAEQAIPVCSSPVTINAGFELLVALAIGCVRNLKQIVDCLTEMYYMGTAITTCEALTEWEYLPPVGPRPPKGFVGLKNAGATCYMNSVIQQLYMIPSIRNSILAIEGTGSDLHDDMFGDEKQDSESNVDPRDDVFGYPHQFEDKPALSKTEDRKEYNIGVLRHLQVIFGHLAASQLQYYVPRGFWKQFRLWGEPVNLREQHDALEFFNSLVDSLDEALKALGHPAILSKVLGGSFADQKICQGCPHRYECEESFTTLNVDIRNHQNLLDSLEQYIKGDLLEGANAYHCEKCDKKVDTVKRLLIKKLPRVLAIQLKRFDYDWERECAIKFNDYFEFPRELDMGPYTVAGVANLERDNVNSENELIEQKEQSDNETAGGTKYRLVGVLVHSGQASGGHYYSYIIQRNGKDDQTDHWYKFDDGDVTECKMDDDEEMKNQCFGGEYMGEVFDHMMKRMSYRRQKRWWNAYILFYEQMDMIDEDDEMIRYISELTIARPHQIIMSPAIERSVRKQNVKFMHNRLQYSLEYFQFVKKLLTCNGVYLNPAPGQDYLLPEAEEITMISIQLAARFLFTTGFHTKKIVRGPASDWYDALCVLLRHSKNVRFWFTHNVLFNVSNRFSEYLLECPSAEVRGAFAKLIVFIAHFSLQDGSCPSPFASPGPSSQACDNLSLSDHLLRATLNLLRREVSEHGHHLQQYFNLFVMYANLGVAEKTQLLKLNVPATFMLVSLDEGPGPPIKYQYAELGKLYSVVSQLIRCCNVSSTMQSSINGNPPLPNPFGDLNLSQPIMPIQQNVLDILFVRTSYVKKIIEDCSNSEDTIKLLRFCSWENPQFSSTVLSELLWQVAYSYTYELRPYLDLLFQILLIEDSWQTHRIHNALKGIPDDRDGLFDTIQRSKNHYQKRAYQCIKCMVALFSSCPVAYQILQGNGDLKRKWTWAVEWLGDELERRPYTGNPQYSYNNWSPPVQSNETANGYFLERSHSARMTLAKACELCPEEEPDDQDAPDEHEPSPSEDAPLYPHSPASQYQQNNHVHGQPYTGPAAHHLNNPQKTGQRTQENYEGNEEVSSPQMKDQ
In short: as §1

UniProt P51784 = biological target: UniProt P51784
In short: as §1

UniProt Q5T2D3 = biological target: T1, UniProt Q5T2D3
T1 sequence (whole entry): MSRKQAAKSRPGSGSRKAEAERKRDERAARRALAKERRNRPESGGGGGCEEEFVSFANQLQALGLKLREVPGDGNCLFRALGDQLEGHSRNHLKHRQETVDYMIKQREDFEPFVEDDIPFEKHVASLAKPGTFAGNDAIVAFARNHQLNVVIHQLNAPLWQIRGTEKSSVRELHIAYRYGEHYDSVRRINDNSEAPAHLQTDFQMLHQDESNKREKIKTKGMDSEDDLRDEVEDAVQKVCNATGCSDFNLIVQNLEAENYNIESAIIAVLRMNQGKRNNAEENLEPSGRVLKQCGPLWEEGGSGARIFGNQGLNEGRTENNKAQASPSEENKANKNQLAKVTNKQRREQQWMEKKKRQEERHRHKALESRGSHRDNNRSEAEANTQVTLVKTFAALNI
In short: as §1

UniProt Q8TE49 = biological target: T2, UniProt Q8TE49
T2 sequence (whole entry): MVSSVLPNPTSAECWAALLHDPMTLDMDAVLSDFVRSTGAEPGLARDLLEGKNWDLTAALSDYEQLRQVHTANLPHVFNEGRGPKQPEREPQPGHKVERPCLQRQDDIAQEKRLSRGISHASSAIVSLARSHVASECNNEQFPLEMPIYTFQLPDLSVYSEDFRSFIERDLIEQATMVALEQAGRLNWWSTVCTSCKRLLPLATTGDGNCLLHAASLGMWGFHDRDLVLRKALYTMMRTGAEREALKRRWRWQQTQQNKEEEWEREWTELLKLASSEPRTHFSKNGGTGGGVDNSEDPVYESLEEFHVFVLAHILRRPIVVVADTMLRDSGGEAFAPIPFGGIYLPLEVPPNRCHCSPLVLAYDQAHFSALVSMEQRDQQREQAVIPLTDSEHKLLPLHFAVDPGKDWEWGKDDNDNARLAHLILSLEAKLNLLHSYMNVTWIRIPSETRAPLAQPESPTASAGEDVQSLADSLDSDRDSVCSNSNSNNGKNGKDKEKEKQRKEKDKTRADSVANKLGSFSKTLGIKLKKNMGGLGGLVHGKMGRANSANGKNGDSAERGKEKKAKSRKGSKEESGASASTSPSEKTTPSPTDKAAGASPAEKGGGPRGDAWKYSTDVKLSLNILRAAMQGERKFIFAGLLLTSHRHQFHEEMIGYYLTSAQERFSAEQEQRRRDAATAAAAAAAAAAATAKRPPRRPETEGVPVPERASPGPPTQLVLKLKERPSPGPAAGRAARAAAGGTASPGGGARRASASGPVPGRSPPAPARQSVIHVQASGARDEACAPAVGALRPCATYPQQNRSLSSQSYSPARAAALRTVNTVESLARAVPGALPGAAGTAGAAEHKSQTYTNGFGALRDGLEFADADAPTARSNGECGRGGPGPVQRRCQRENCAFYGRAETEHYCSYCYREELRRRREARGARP
In short: as §1

UniProt Q9P2H5 = biological target: T3, UniProt Q9P2H5
T3 sequence (whole entry): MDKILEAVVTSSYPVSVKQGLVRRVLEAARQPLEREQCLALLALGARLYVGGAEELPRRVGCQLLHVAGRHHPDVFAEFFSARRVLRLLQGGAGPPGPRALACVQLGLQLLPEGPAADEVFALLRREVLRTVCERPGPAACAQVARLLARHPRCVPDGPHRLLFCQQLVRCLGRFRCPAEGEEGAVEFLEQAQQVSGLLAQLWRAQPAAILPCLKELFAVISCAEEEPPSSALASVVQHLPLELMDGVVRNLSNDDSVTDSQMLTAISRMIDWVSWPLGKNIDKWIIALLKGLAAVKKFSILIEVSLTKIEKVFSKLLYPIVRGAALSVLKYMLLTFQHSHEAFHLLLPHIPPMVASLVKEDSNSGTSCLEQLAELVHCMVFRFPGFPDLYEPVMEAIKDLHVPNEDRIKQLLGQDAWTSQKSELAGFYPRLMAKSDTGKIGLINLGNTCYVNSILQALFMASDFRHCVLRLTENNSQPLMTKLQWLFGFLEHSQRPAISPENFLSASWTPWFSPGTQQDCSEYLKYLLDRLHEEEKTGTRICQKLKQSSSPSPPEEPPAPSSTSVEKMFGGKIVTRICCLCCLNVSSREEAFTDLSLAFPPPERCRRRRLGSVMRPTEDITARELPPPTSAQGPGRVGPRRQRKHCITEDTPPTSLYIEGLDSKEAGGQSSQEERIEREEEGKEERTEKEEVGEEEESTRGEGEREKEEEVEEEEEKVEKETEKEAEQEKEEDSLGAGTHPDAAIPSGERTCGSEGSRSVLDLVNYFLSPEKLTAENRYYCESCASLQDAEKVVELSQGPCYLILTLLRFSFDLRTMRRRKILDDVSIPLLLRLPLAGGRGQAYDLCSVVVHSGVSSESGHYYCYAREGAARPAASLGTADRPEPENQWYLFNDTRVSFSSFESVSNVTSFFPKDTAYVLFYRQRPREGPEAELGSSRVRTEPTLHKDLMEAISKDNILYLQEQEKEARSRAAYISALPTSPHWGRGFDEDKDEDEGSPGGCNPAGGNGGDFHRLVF
In short: as §1

UniProt Q9UGI0 = biological target: T4, UniProt Q9UGI0
T4 sequence (whole entry): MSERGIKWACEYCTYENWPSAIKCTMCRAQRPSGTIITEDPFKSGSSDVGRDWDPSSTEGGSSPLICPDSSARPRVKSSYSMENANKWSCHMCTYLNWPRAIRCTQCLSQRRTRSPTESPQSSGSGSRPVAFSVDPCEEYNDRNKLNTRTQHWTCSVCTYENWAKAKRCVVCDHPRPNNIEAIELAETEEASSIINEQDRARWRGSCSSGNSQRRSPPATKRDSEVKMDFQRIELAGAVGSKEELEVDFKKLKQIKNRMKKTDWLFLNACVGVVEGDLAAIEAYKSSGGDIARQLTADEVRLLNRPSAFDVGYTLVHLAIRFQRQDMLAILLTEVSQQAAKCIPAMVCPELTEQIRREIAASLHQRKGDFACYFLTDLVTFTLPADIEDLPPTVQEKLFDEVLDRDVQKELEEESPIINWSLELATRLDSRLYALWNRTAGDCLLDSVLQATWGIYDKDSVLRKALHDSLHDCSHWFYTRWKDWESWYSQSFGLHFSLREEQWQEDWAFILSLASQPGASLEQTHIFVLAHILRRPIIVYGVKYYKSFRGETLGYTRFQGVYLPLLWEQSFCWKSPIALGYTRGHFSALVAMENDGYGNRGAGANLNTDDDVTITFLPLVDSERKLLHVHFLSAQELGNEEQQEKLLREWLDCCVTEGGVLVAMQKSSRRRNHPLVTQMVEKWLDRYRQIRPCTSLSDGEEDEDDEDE
In short: as §1

YOD1 = biological target: T5, YOD1 (UniProt Q5VVQ6)
T5 sequence (whole entry): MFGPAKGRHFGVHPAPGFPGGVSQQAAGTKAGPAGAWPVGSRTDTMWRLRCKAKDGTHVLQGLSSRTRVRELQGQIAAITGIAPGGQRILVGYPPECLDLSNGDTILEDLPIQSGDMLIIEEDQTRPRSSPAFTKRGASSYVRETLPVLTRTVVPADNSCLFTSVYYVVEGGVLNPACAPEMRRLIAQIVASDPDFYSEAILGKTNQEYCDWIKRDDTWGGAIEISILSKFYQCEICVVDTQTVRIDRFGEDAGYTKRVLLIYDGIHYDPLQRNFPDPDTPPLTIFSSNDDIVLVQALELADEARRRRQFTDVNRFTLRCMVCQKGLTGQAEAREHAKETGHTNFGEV
In short: as §1

Measured: log2 ratio of Biotin-Ahx-Ub-VS probe labelling

N#Cc1ccc(CNC(=O)CCl)cc1
inactive: USP9X -0.0142 | UniProt O00487 -0.00705 | UniProt O00507 -0.0509 | UniProt P51784 -0.059 | UniProt Q5T2D3 -0.00706 | UniProt Q8TE49 -0.236 | UniProt Q9P2H5 -0.0879 | UniProt Q9UGI0 -0.592 | YOD1 -0.136
